From PubChem BioAssay (NCI)
About 79,000 compounds went through this panel and 15% of them were active in at least one assay; those are over-represented in the sample as a whole. Unmarked numbers belong to inactive results. Cut-off read from the data, not from the text of the source: active = growth inhibition above about 70%; inactive = the rest.

assay: NCI Yeast Anticancer Drug Screen. Data for the bub3 strain (AID 167); conditions: S. cerevisiae bub3 mutant strain, at 50.0 µM, active compounds read high
How it was run: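 Growth of a checkpoint-deficient yeast mutant is measured after compound exposure. Values represent inhibition relative to vehicle.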

Structure (SMILES) | growth inhibition [%]
COc1cccc(OC(=O)Nc2ccccc2)c1 | -20.6
O=C1C(O)=C(Cl)C(=O)C(O)=C1Cl.[Zn+2] | -16.9
O=CNCC(O)c1ccc2c(c1)[nH]c1ccccc12 (stereo not given) | 19
C1CCCCCC2=C(CCCC1)CCCO2 | 10.2
CSC1=NC=C(C#N)C2=NC(c3ccc(Cl)cc3)NN12 (stereo not given) | 15.8
COc1cc(CCl)c(OC)cc1Cl | 13.6
CC(=O)CC(=O)Nc1ccc(C(=O)c2ccccc2)cc1 | 4.5
O=C(N/C(=C\c1ccccc1[N+](=O)[O-])c1nc2ccccc2[nH]1)c1ccccc1 | 6.85
ClCC#CCCl | -7.4
NS(=O)(=O)c1ccc(Nc2c3ccccc3nc3ncccc23)cc1 | 9.2
CCCCCNC(=O)CCC | 7.05
Cc1ccc(N=C2C(c3ccccc3)=C(SC3=C(c4ccccc4)C(=Nc4ccc(C)cc4)c4ccccc43)c3ccccc32)cc1 | -3
CS(=O)(=O)OCC(CCl)(CCl)CCl | -3.45
O=C(N=c1ccc2nc(=O)[nH]n(O)c-2c1)C(F)(F)F | -46.6
Cc1nc([N+](=O)[O-])cn1CC(=N)N | -25.6
NC1=C(Br)C(=O)c2[nH]c(=O)[nH]c(=O)c2C1=O | 7.15
CC1(C)C(=NN=C(N)N)C(C)(C)C1=NN=C(N)N | -18.5
CC1OC(C)(c2ccccc2)OC1C (stereo not given) | 32.7
COc1cccc(C(F)(F)F)c1 | 19.4
c1ccc(CN(CCNc2ccccc2)c2ccccc2)cc1 | 50.6

Structure (SMILES) | growth inhibition [%]
O=S(=O)(N=N/C=C1\C=CC=CN1O)c1cccs1 | -26.4
Cc1noc(C)c1N=Nc1ccc2nonc2c1N | 9.35
NC(=O)C(=O)CC(=O)c1ccccc1NC1=CC(=O)C(=O)c2ccccc21 | 36.4
COc1ccccc1C=Nc1ccc(O)cc1 | 3.5
CC(CC(=N)N)NC(=O)C1CCC(N)=N1 (stereo not given) | -14.2
CCN(CC)CCCC(C)Nc1ccnc2ccc3nn(C)nc3c12 (stereo not given) | -14
COc1ccc2c(c1)Cc1cc(N=[N+]([O-])c3ccc4c(c3)Cc3cc(OC)ccc3-4)ccc1-2 | 47.5
Fc1ccc(Oc2nc3ccccc3nc2-c2ccccc2)cc1 | -9.4
CC(=O)OC1CCC2(C)C(CCC3C2C(=O)C(Br)C2(C)C(C(C)=O)CCC32)C1 (stereo not given) | 13.3
CCN(CC)C(=O)CCC1CCCCC1 | -14.1
S=C(N1CCN(c2cccc(Cl)c2)CC1)N1CCN(c2cccc(Cl)c2)CC1 | 2.1
N#CC(=Nc1ccccc1)c1cccc(Br)c1 | 21.4
CCOC(=O)CCCCN(CC)CCCCC(=O)OCC | 16.6
Cc1c2c(cc3c1CCC1(C)C3CCC1C(C)/C=C/C(C)C(C)C)CC(O)CC2 (stereo not given) | -3
O=C(O)COc1ccccc1-c1ccccc1 | 1.55
CCOC(=O)c1cc2c(cn1)[nH]c1cccc(N)c12 | -3.5
COc1cccc(N=Nc2c(-c3ccccc3)nn(C(=S)S)c2C)c1 | 19.3
Cc1cc2c(cc1C)NC(=O)CC(c1ccccc1)=N2 | 28.9
CCCOC(=O)Nc1cccc(C)c1 | 3
Cc1cc([NH-])c([NH-])cc1C.[Cl][Pt+2][Cl] | -6.4

assay: NCI Yeast Anticancer Drug Screen. Data for the mlh1 rad18 strain (AID 175); conditions: S. cerevisiae mlh1 rad18 strain growth inhibition; at 50.0 µM; active compounds read high
How it was run: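 Compound-treated yeast growth, normalised to vehicle controls. Strain bears defined DNA repair mutations.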

Structure (SMILES) | growth inhibition [%]
COc1cccc(OC(=O)Nc2ccccc2)c1 | 3.25
O=C1C(O)=C(Cl)C(=O)C(O)=C1Cl.[Zn+2] | -26.8
O=CNCC(O)c1ccc2c(c1)[nH]c1ccccc12 (stereo not given) | 47.4
C1CCCCCC2=C(CCCC1)CCCO2 | 0.2
CSC1=NC=C(C#N)C2=NC(c3ccc(Cl)cc3)NN12 (stereo not given) | 14.7
COc1cc(CCl)c(OC)cc1Cl | -28.4
CC(=O)CC(=O)Nc1ccc(C(=O)c2ccccc2)cc1 | -22.2
O=C(N/C(=C\c1ccccc1[N+](=O)[O-])c1nc2ccccc2[nH]1)c1ccccc1 | -1.7
ClCC#CCCl | 5.1
NS(=O)(=O)c1ccc(Nc2c3ccccc3nc3ncccc23)cc1 | 16.9
CCCCCNC(=O)CCC | 40.9
Cc1ccc(N=C2C(c3ccccc3)=C(SC3=C(c4ccccc4)C(=Nc4ccc(C)cc4)c4ccccc43)c3ccccc32)cc1 | -8.65
CS(=O)(=O)OCC(CCl)(CCl)CCl | -0.8
O=C(N=c1ccc2nc(=O)[nH]n(O)c-2c1)C(F)(F)F | -32.7
Cc1nc([N+](=O)[O-])cn1CC(=N)N | -38.7
NC1=C(Br)C(=O)c2[nH]c(=O)[nH]c(=O)c2C1=O | 20.6
CC1(C)C(=NN=C(N)N)C(C)(C)C1=NN=C(N)N | 14.7
CC1OC(C)(c2ccccc2)OC1C (stereo not given) | 41.7
COc1cccc(C(F)(F)F)c1 | -13
c1ccc(CN(CCNc2ccccc2)c2ccccc2)cc1 | 3.7

Structure (SMILES) | growth inhibition [%]
O=S(=O)(N=N/C=C1\C=CC=CN1O)c1cccs1 | -21.1
Cc1noc(C)c1N=Nc1ccc2nonc2c1N | 3.05
NC(=O)C(=O)CC(=O)c1ccccc1NC1=CC(=O)C(=O)c2ccccc21 | 37.5
COc1ccccc1C=Nc1ccc(O)cc1 | 37.5
CC(CC(=N)N)NC(=O)C1CCC(N)=N1 (stereo not given) | -9.75
CCN(CC)CCCC(C)Nc1ccnc2ccc3nn(C)nc3c12 (stereo not given) | -14.3
COc1ccc2c(c1)Cc1cc(N=[N+]([O-])c3ccc4c(c3)Cc3cc(OC)ccc3-4)ccc1-2 | 9.85
Fc1ccc(Oc2nc3ccccc3nc2-c2ccccc2)cc1 | 25.7
CC(=O)OC1CCC2(C)C(CCC3C2C(=O)C(Br)C2(C)C(C(C)=O)CCC32)C1 (stereo not given) | 25.4
CCN(CC)C(=O)CCC1CCCCC1 | -23.5
S=C(N1CCN(c2cccc(Cl)c2)CC1)N1CCN(c2cccc(Cl)c2)CC1 | 12.7
N#CC(=Nc1ccccc1)c1cccc(Br)c1 | 28.4
CCOC(=O)CCCCN(CC)CCCCC(=O)OCC | -19.6
Cc1c2c(cc3c1CCC1(C)C3CCC1C(C)/C=C/C(C)C(C)C)CC(O)CC2 (stereo not given) | 20.5
O=C(O)COc1ccccc1-c1ccccc1 | -8.6
CCOC(=O)c1cc2c(cn1)[nH]c1cccc(N)c12 | -9.55
COc1cccc(N=Nc2c(-c3ccccc3)nn(C(=S)S)c2C)c1 | 20.6
Cc1cc2c(cc1C)NC(=O)CC(c1ccccc1)=N2 | 10.8
CCCOC(=O)Nc1cccc(C)c1 | 8.95
Cc1cc([NH-])c([NH-])cc1C.[Cl][Pt+2][Cl] | -25.9
